# PubChem BioAssay (NCATS)
# Inconclusive results are not listed. A call without a number means that no potency is given here. Activity calls are given as the source filed them. Unless noted, calls follow the shape of the full dose curve.
# Tests used:
# [1] = Inducers of the Endoplasmic Reticulum Stress Response (ERSR) in human glioma: Validation (AID 504836; active = well fitted curve in the direction sought with a large enough effect; an effect the other way counts as inactive or inconclusive)
# Outline: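 Stably transfected U87-MG glioma cells carrying a GRP78-based luciferase sensor; 16 h compound incubation. Luminescence end-point read 10 min after Bright-Glo addition at room temperature.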
# [2] = qHTS for Inhibitors of the Functional Ribonucleoprotein Complex (vRNP) of Lassa (LASV) Arenavirus: LASV Primary Screen - GLuc reporter signal (AID 1347082; calls by dose curve; tested in HEK293 reporter line; also: series mostly up to about 57 µM; nearly all actives have a fitted effect of over 60% in size)
# [3] = qHTS for Inhibitors of the Functional Ribonucleoprotein Complex (vRNP) of Lassa (LASV) Arenavirus: Viability assay - alamar blue signal for LASV Primary Screen (AID 1347083; calls by dose curve; tested in HEK293 reporter line; also: series mostly up to about 57 µM; nearly all actives have a fitted effect of over 80% in size)
# [4] = qHTS for Inhibitors of the Functional Ribonucleoprotein Complex (vRNP) of Lymphocytic Choriomeningitis Arenaviruses (LCMV): Viability assay - alamar blue signal for LCMV Primary Screen (AID 1347085; calls by dose curve; tested in HEK293 reporter line; also: series mostly up to about 57 µM; nearly all actives have a fitted effect of over 80% in size)
# [5] = target: Nucleoprotein (Lymphocytic choriomeningitis virus (strain Armstrong)) (UniProt P09992); experiment: qHTS for Inhibitors of the Functional Ribonucleoprotein Complex (vRNP) of Lymphocytic Choriomeningitis Arenaviruses (LCMV): LCMV Primary Screen - GLuc reporter signal (AID 1347086); also: series mostly up to about 57 µM; nearly all actives have a fitted effect of over 70% in size
# Nucleoprotein (Lymphocytic choriomeningitis virus (strain Armstrong)), sequence (P09992 whole entry, looked up): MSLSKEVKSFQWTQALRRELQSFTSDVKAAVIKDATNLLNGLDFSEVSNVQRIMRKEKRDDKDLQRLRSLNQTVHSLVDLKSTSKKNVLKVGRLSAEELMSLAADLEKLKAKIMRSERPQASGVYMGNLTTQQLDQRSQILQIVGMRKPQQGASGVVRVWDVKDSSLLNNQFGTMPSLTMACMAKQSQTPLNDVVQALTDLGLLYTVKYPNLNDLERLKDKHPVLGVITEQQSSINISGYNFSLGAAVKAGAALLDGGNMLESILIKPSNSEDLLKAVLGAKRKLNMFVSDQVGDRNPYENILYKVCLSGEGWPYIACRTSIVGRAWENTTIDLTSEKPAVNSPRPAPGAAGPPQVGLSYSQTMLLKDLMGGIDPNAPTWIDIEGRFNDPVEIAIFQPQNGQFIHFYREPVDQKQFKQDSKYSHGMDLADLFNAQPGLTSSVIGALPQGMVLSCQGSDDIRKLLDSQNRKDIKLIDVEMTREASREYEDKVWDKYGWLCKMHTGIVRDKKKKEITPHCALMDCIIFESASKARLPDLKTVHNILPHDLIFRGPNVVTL
# [6] = target: Alpha-galactosidase (Coffea arabica) (UniProt Q42656); experiment: Counterscreen for Glucocerebrosidase Inhibitors: qHTS Assay for Coffee Bean alpha-Galactosidase at pH 4.5 (AID 957; active = well fitted curve in the direction sought with a large enough effect; an effect the other way counts as inactive or inconclusive; also: series mostly up to about 77 µM)
# Alpha-galactosidase (Coffea arabica), sequence (Q42656 whole entry, looked up): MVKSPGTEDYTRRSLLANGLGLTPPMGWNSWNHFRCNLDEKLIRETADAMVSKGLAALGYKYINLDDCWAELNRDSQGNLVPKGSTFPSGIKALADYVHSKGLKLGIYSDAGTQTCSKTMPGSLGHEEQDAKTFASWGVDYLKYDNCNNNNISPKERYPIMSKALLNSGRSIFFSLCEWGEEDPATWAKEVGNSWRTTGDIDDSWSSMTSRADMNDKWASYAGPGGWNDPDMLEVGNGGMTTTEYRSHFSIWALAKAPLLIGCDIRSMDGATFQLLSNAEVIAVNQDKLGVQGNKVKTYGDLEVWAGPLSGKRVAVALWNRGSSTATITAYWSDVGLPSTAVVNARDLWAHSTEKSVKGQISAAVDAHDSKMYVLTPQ
# Outline: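 Fluorogenic read-out: 4-methylumbelliferone at Ex 365/Em 440 nm after NaOH/glycine stop (pH 10). Enzyme 2 nM, 4-MU-alpha-galactoside 80 uM, citrate buffer pH 4.5, 20 min RT; normalized to no-enzyme and enzyme controls.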
# [7] = target: Alpha-galactosidase (Coffea arabica) (UniProt Q42656); experiment: Counterscreen for Glucocerebrosidase Inhibitors: qHTS Assay for Coffee Bean alpha-Galactosidase at pH 5.9 (AID 998; active = well fitted curve in the direction sought with a large enough effect; an effect the other way counts as inactive or inconclusive)
# Outline: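 Enzyme 2 nM + cpd (0.7 nM–77 uM titration) + 4-MU-alpha-Gal 80 uM, pH 5.9 citrate/Tween-20, RT 20 min, NaOH/glycine stop pH 10, fluor 365/440. Normalized to no-enzyme and full-activity controls; Hill-fit AC50.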
# [8] = Validation screen for inhibitors of Lassa infection (AID 463096)
# [9] = Quantitative high throughput screen for delayed death inhibitors of the malarial parasite plastid, 48 hour incubation (AID 488752; active = well fitted curve in the direction sought with a large enough effect; an effect the other way counts as inactive or inconclusive; also: potency is read from the fitted curve at half-maximal effect; nearly all actives have a fitted effect of over 65% in size)
# Outline: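 Luciferase-expressing P. falciparum in RBCs, 2% Hct, 0.1% parasitemia final; RPMI 1640 + 0.5% Albumax; 48 h, 37 C, 5% CO2; luminescence readout, signal drop = growth inhibition.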
# [10] = target: Flap endonuclease 1 (Homo sapiens) (UniProt P39748); experiment: qHTS Validation Assay for the Inhibitors of Human Flap endonuclease 1 (FEN1) (AID 488816; active = well fitted curve in the direction sought with a large enough effect; an effect the other way counts as inactive or inconclusive)
# Flap endonuclease 1 (Homo sapiens), sequence (P39748 whole entry, looked up): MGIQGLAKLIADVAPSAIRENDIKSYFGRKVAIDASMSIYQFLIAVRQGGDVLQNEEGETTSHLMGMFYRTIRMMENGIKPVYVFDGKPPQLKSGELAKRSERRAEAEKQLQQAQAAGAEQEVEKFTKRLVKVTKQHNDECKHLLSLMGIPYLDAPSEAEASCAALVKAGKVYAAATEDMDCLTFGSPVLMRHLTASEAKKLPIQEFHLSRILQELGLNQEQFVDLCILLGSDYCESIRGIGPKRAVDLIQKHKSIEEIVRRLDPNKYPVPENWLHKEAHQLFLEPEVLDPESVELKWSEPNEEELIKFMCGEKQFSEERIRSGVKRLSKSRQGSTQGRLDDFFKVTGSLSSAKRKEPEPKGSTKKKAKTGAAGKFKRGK
# Outline: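 Enzyme reagent 10 nM; cpds pinned; 15 min RT preinc.; substrate 50 nM final; reads t=0 and 15 min; no-enzyme buffer wells as neg. control; normalized data, 4-parameter Hill fit.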
# [11] = target: Arylsulfatase A (Homo sapiens) (UniProt P15289); experiment: qHTS screen for enhancers of Arylsulfatase A (ASA1): LOPAC Validation Assay (AID 720538; active = well fitted curve in the direction sought with a large enough effect; an effect the other way counts as inactive or inconclusive)
# Arylsulfatase A (Homo sapiens), sequence (P15289 whole entry, looked up): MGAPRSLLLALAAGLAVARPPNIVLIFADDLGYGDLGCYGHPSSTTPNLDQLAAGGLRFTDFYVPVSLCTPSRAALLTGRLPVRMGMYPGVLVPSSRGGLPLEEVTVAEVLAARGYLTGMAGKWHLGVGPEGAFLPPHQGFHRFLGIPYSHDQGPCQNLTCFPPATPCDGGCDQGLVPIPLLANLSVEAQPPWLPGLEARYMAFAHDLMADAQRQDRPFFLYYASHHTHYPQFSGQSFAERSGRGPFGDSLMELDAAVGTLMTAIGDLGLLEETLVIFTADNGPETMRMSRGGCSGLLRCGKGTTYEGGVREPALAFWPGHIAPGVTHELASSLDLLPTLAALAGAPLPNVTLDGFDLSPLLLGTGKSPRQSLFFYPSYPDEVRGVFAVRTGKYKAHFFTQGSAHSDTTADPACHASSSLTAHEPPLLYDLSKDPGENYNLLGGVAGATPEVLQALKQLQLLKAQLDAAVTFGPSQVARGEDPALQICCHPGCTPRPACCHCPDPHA
# Outline: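 MLD patient fibroblasts (SV40, ASA-I179S), 1536-well; adhere 6 hrs; cpd 48h, 37 degree C, 5% CO2; pNCS 0.5mM final in lysis buffer, 14h RT; stop 1N NaOH final; fluor. Ex525/Em598.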
# [12] = target: Cytochrome P450 3A4 (Homo sapiens) (UniProt P08684); experiment: qHTS Assay for Inhibitors and Substrates of Cytochrome P450 3A4 (AID 884; active = well fitted curve in the direction sought with a large enough effect; an effect the other way counts as inactive or inconclusive; also: series mostly up to about 57 µM; nearly all actives have a fitted effect of over 50% in size)
# Cytochrome P450 3A4 (Homo sapiens), sequence (P08684 whole entry, looked up): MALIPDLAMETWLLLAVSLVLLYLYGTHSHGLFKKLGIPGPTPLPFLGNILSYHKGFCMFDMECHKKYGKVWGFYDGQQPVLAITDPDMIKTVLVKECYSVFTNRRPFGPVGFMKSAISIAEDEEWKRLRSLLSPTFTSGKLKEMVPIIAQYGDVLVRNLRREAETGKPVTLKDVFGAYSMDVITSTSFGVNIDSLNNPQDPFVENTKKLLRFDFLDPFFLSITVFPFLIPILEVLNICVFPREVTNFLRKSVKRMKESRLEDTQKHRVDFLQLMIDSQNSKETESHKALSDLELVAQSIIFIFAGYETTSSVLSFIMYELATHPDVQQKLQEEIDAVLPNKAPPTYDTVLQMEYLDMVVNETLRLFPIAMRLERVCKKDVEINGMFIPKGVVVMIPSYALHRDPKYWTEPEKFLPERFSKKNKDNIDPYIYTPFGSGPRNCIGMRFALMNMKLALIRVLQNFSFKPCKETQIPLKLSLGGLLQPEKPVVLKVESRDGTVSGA
# Outline: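 Luminescent readout of luciferin produced by CYP3A4 (20 nM) dealkylation of Luciferin-PPXE, 25 uM (its KM). NADPH-driven reaction ran 60 min at RT after 10 min compound preincubation; data scaled to 57 uM ketoconazole as 100% inhibition.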
compound,measurement,setting,value
Cc1nc2n(c(=O)c1CCN1CCC(c3noc4cc(F)ccc34)CC1)CCCC2O (stereo unspecified),outcome,[1],inactive
same,Potency,[2],inactive
same,Potency,[3],inactive
same,Potency,[4],inactive
same,Potency,[5],inactive
COc1ccccc1N1CCN(CCN(C(=O)c2ccc(F)cc2)c2ccccn2)CC1,outcome,[6],inactive
same,outcome,[7],inactive
same,Potency,[8],inactive
same,Potency,[2],inactive
same,Potency,[3],inactive
same,Potency,[4],inactive
same,Potency,[5],inactive
N.N.O=C(O)C1(C(=O)O)CCC1.[Pt],outcome,[6],inactive
same,Potency,[8],inactive
same,Potency,[2],inactive
same,Potency,[3],inactive
same,Potency,[4],inactive
same,Potency,[5],inactive
CN1CCc2cccc3c2C1Cc1ccc(O)c(O)c1-3 (stereo unspecified),Potency,[9],3.7 µM (active)
same,outcome,[1],inactive
same,Potency,[2],inactive
same,Potency,[3],inactive
same,Potency,[4],inactive
same,Potency,[5],inactive
O=C(O)CC1CC(c2ccccc2)=NO1 (stereo unspecified),Potency,[10],inactive
same,Potency,[11],inactive
same,Potency,[2],inactive
same,Potency,[3],inactive
same,Potency,[4],inactive
same,Potency,[5],inactive
CCCCC#Cc1nc(NC)c2ncn([C@@H]3O[C@H](CO)[C@@H](O)[C@H]3O)c2n1,outcome,[1],inactive
same,Potency,[2],inactive
same,Potency,[3],inactive
same,Potency,[4],inactive
same,Potency,[5],inactive
CC(C)[C@@H]1CC[C@@H](C)C[C@@H]1P(=O)(c1ccccc1)c1ccccc1,outcome,[1],inactive
same,Potency,[2],inactive
same,Potency,[3],inactive
same,Potency,[4],inactive
same,Potency,[5],inactive
Nc1ncnc2c1ncn2[C@@H]1O[C@H](COP(=O)(O)OP(=O)(O)OP(=O)(O)OP(=O)(O)OC[C@@H]2O[C@H](n3cnc4c(N)ncnc43)[C@@H](O)[C@H]2O)[C@@H](O)[C@H]1O,outcome,[1],inactive
same,Potency,[2],inactive
same,Potency,[3],inactive
same,Potency,[4],inactive
same,Potency,[5],inactive
O=[N+]([O-])c1ccc(CSc2ncnc3c2ncn3[C@@H]2O[C@H](CO)[C@@H](O)[C@H]2O)cc1,outcome,[1],inactive
same,Potency,[2],inactive
same,Potency,[3],inactive
same,Potency,[4],inactive
same,Potency,[5],inactive
OC[C@H]1O[C@@H](n2cnc3cncnc32)[C@H](O)[C@@H]1O,Potency,[12],inactive
same,Potency,[8],inactive
same,Potency,[2],inactive
same,Potency,[3],inactive
same,Potency,[4],inactive
same,Potency,[5],inactive
CCN(CC)CCNC(=O)c1ccc(NS(C)(=O)=O)cc1,outcome,[1],inactive
same,Potency,[2],inactive
same,Potency,[3],inactive
same,Potency,[4],inactive
same,Potency,[5],inactive
NC(=S)c1ccc[n+]([C@@H]2O[C@@H](COP(=O)([O-])OP(=O)(O)OC[C@H]3O[C@@H](n4cnc5c(N)ncnc54)[C@H](OP(=O)(O)O)[C@@H]3O)C(O)C2O)c1 (stereo partly specified),outcome,[1],inactive
same,Potency,[2],inactive
same,Potency,[3],inactive
same,Potency,[4],inactive
same,Potency,[5],inactive
CC1CC2C3CCC4=CC(=O)C=C[C@]4(C)[C@@]3(F)[C@@H](O)C[C@]2(C)[C@@]1(O)C(=O)CO (stereo partly specified),outcome,[1],inactive
same,Potency,[2],inactive
same,Potency,[3],inactive
same,Potency,[4],inactive
same,Potency,[5],inactive
COc1ccc(CCn2nnnc2C2(c3ccc(C)cc3)CC2)cc1,outcome,[1],inactive
same,Potency,[2],inactive
same,Potency,[3],inactive
same,Potency,[4],inactive
same,Potency,[5],inactive
CN1C2CCCC1CC(NC(=O)c1nn(C)c3ccccc13)C2 (stereo unspecified),outcome,[1],inactive
same,Potency,[2],inactive
same,Potency,[3],inactive
same,Potency,[4],inactive
same,Potency,[5],inactive
CC(O)C(O)[C@H]1CNc2nc(N)[nH]c(=O)c2N1 (stereo partly specified),outcome,[1],inactive
same,Potency,[2],inactive
same,Potency,[3],inactive
same,Potency,[4],inactive
same,Potency,[5],inactive
NC[C@@H]1O[C@H](c2ccccc2)Cc2c1ccc(O)c2O,outcome,[1],inactive
same,Potency,[2],inactive
same,Potency,[3],inactive
same,Potency,[4],inactive
same,Potency,[5],inactive
Nc1nc2c(cnn2CCc2ccccc2)c2nc(-c3ccco3)nn12,outcome,[1],inactive
same,Potency,[2],inactive
same,Potency,[3],inactive
same,Potency,[4],inactive
same,Potency,[5],inactive
CN1CCc2cc(Cl)c(O)cc2[C@@H](c2ccccc2)C1,outcome,[1],inactive
same,Potency,[2],inactive
same,Potency,[3],inactive
same,Potency,[4],inactive
same,Potency,[5],inactive
CC(=O)SC1CC2=CC(=O)CC[C@]2(C)C2CC[C@@]3(C)C(CC[C@@]34CCC(=O)O4)C12 (stereo partly specified),outcome,[1],inactive
same,Potency,[2],inactive
same,Potency,[3],inactive
same,Potency,[4],inactive
same,Potency,[5],inactive
CN(CC[C@@H](Oc1ccc(C(F)(F)F)cc1)c1ccccc1)CC(=O)O,outcome,[1],inactive
same,Potency,[2],inactive
same,Potency,[3],inactive
same,Potency,[4],inactive
same,Potency,[5],inactive
OC[C@H]1O[C@@H](n2cnc3c(Nc4ccccc4)ncnc32)[C@H](O)[C@@H]1O,outcome,[1],inactive
same,Potency,[2],inactive
same,Potency,[3],inactive
same,Potency,[4],inactive
same,Potency,[5],inactive
NC[C@H]1O[C@@H](n2cnc3c(N)ncnc32)[C@H](O)[C@@H]1O,outcome,[1],inactive
same,Potency,[2],inactive
same,Potency,[3],inactive
same,Potency,[4],inactive
same,Potency,[5],inactive
N[C@H](C(=O)O)[C@H]1C[C@@H]1C(=O)O,outcome,[1],inactive
same,Potency,[2],inactive
same,Potency,[3],inactive
same,Potency,[4],inactive
same,Potency,[5],inactive
Cc1cc(Cn2cnc3c2C[C@@H](C(=O)O)N(C(=O)C(c2ccccc2)c2ccccc2)C3)ccc1N,outcome,[1],inactive
same,Potency,[2],inactive
same,Potency,[3],inactive
same,Potency,[4],inactive
same,Potency,[5],inactive
C[C@H](Cc1ccccc1)Nc1ncnc2c1ncn2[C@@H]1O[C@H](CO)[C@@H](O)[C@H]1O,outcome,[1],inactive
same,Potency,[2],inactive
same,Potency,[3],inactive
same,Potency,[4],inactive
same,Potency,[5],inactive
CCCn1c(=O)c(C)cn2nc(N)nc12,outcome,[1],inactive
same,Potency,[2],inactive
same,Potency,[3],inactive
same,Potency,[4],inactive
same,Potency,[5],inactive
CN(C)c1ccc(/C=C2\C(=O)Nc3ccccc32)cc1,outcome,[1],inactive
same,Potency,[2],inactive
same,Potency,[3],inactive
same,Potency,[4],inactive
same,Potency,[5],inactive
Nc1nc2c(nc(Br)n2C2OC3COP(=O)(O)O[C@@H]3C2O)c(=O)[nH]1 (stereo partly specified),outcome,[1],inactive
same,Potency,[2],inactive
same,Potency,[3],inactive
same,Potency,[4],inactive
same,Potency,[5],inactive
OC[C@H]1O[C@H](n2cnc3c(N[C@H]4CCC[C@@H]4O)ncnc32)[C@H](O)[C@@H]1O,outcome,[1],inactive
same,Potency,[2],inactive
same,Potency,[3],inactive
same,Potency,[4],inactive
same,Potency,[5],inactive
c1ccc(C(NCc2cccnc2)(c2ccccc2)c2ccccc2)cc1,outcome,[1],inactive
same,Potency,[2],inactive
same,Potency,[3],inactive
same,Potency,[4],inactive
same,Potency,[5],inactive
O=C1NC(=O)/C(=C/c2ccc3c(c2)OC(F)(F)O3)S1,outcome,[1],inactive
same,Potency,[2],inactive
same,Potency,[3],inactive
same,Potency,[4],inactive
same,Potency,[5],inactive
COc1cccc2c1[C@@H]1CN(CCCCn3c(=O)[nH]c4c(sc5ncc(-c6ccccc6)nc54)c3=O)C[C@@H]1CO2,outcome,[1],inactive
same,Potency,[2],inactive
same,Potency,[3],inactive
same,Potency,[4],inactive
same,Potency,[5],inactive
O=C(O)CCC/C=C\C[C@@H]1[C@@H](/C=C/[C@H](O)C2Cc3ccccc3C2)[C@@H](F)C[C@@H]1O,outcome,[1],inactive
same,Potency,[2],inactive
same,Potency,[3],inactive
same,Potency,[4],inactive
same,Potency,[5],inactive
NCC(O)C1CCCCCCC1 (stereo unspecified),outcome,[1],inactive
same,Potency,[2],inactive
same,Potency,[3],inactive
same,Potency,[4],inactive
same,Potency,[5],inactive
C[C@H]1CC2C3CCC4=CC(=O)C=C[C@]4(C)[C@@]3(Cl)[C@@H](O)C[C@]2(C)[C@@]1(O)C(=O)CO (stereo partly specified),outcome,[1],inactive
same,Potency,[2],inactive
same,Potency,[3],inactive
same,Potency,[4],inactive
same,Potency,[5],inactive
N[C@@H](CCC(=O)N[C@H](CSN=O)C(=O)NCC(=O)O)C(=O)O,outcome,[1],inactive
same,Potency,[2],inactive
same,Potency,[3],inactive
same,Potency,[4],inactive
same,Potency,[5],inactive
